In PubChem BioAssay (Tox21) one finds Potency, outcome and max activation data, which are given here for nine molecules.

Values joined by “and” are separate entries in the source; they are usually repeats but may differ in a detail not shown here. Identical values can stand only once. Results filed as inconclusive are left out. Active and inactive are the calls of the source. Unless noted, calls come from the whole dose curve; as a rule, active = well fitted curve in the direction sought with a large enough effect in the repeat runs; inconclusive = weak or mixed curves; inactive = no such curve, though single readings can be large; an effect the other way counts as inactive or inconclusive.

Test [1] can be described thus: qHTS assay to identify small molecule agonists of the estrogen receptor alpha (ER-alpha) signaling pathway in the presence of an antagonist - cell viability counter screen (AID 1259386).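 Note: series mostly up to about 92 µM; cells exposed to compounds for 22 h at 37 °C before the viability read; nearly all actives have a fitted effect of over 30% in size.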 In a few lines:
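Cells are starved of estrogens for 5 days in charcoal-stripped serum, seeded for 24hr and co-treated with ICI-182,780 (10.0nM final) and test compounds. After 22hr at 37C, viability is read as CellTiter-Fluor fluorescence.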

Test [2] addresses Progesterone receptor (Homo sapiens) (UniProt P06401). As to the kind of experiment: qHTS assay to identify small molecule agonists of the progesterone receptor (PR) signaling pathway (AID 1346784; calls by dose curve; note: nearly all actives have a fitted effect of over 30% in size). In a few lines: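 Fluorescence from LiveBLAzer B/G FRET substrate cleavage (2 hr, RT) reported PR activation in PR-UAS-bla HEK 293T cells treated 16 hr at 37C/5% CO2 with compounds; medium contained 2% charcoal-stripped FBS.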

Test [3] can be described thus: qHTS assay to identify small molecule agonists of the progesterone receptor (PR) signaling pathway - cell viability counter screen (AID 1346799; calls by dose curve; note: nearly all actives have a fitted effect of over 45% in size). In a few lines:
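In parallel with the beta-lactamase readout, cytotoxicity toward PR-UAS-bla HEK293T cells was measured by CellTiter-Glo luminescence following 16 hr compound incubation in 2% charcoal-stripped FBS medium.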

Test [4] can be described thus: qHTS assay to identify small molecule antagonists of the TGF-beta/Smad signaling pathway - cell viability counter screen (AID 1346824). Note: nearly all actives have a fitted effect of over 50% in size. A digest of the protocol:
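Cytotoxicity counter-screen run in the same wells as the beta-lactamase Smad reporter read: CellTiter-Glo luminescence after 30 min at room temperature. HEK 293T SBE-bla cells had 5 hr compound exposure at 37 C with TGF-beta1 (0.25 ng/mL stock).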

Test [5] in a line: qHTS assay to identify small molecule agonists of the TGF-beta/Smad signaling pathway - cell viability counter screen (AID 1346829). Note: top concentration of the series differs between compounds; nearly all actives have a fitted effect of over 45% in size. In a few lines: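 Compound-treated SBE-bla HEK 293T cells (5 hr, 37 C) were assessed for viability with CellTiter-Glo in parallel with the reporter read.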
Test [6] can be described thus: qHTS assay to identify small molecule agonists of the TGF-beta/Smad signaling pathway (AID 1346859; active = well fitted activation curve with a large enough effect in the signal ratio in the repeat runs, not every such curve was filed as active; the % refers to the signal ratio; note: series mostly up to about 77 µM). A digest of the protocol:
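After overnight seeding, SBE-bla HEK 293T cells are dosed with compounds in DMSO and kept 5 hr at 37 C, 5% CO2. LiveBLAzer-type FRET substrate is then applied for 2 hr at room temperature.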

Test [7] is described as follows: Human pregnane X receptor (PXR) small molecule agonists, qHTS cell viability counter screen (AID 1346977). Note: nearly all actives have a fitted effect of over 50% in size. Note: potency is the fitted concentration of half-maximal effect. A digest of the protocol: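 Viability counter screen: CellTiter-Fluor signal in PXR-Luc HepG2 cells, 24hr compound exposure, 37C, 5% CO2.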
Test [8] is described as follows: Caspase-3/7 induction in HepG2 cells by small molecules, qHTS assay (AID 1346978). Note: nearly all actives have a fitted effect of over 15% in size. A digest of the protocol: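 Caspase-3/7 induction was measured by Caspase-Glo 3/7 luminescence (30 min, room temperature) after a 17 hr compound exposure of wild-type HepG2 cells seeded at 2,000 per well and pre-incubated 5 hr.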
A short description of test [9]: Caspase-3/7 induction in CHO-K1 cells by small molecules, qHTS cell viability counter screen (AID 1346979). Note: nearly all actives have a fitted effect of over 35% in size. Note: potency is the fitted concentration of half-maximal effect. A digest of the protocol:
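Viability readout by fluorescence (CellTiter-Fluor) on wild-type CHO-K1 cells exposed for 16hr at 37C and 5% CO2 to compounds delivered in DMSO; reagent incubated 1hr before reading.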

Test [10] is described as follows: Caspase-3/7 induction in CHO-K1 cells by small molecules, qHTS assay (AID 1346980). Note: nearly all actives have a fitted effect of over 15% in size. In a few lines: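 Luminescent Caspase-Glo 3/7 read (30min, room temperature) quantified apoptosis induction. Cells were wild-type CHO-K1, treated with compound for 17hr at 37 C and 5% CO2.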
For test [11], the target named is Nuclear receptor subfamily 1 group I member 2 (Homo sapiens) (UniProt O75469). The test is described as follows: Human pregnane X receptor (PXR) small molecule agonists, qHTS assay (AID 1346982). Note: nearly all actives have a fitted effect of over 35% in size. Note: potency is the fitted concentration of half-maximal effect. In a few lines:
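Agonist mode qHTS: PXR-Luc HepG2 cells plated 5 hr before DMSO-dissolved compounds were pinned in, cultured 24 hr at 37 C, 5% CO2; ONE-Glo luminescence readout.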

The target of test [12] is Acetylcholinesterase (Homo sapiens) (UniProt P22303). As to the kind of experiment: Acetylcholinesterase (AChE) small molecule antagonists: colormetric cell-based qHTS assay (AID 1347395; calls by dose curve; note: nearly all actives have a fitted effect of over 30% in size). A digest of the protocol:
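Homogeneous whole-cell format. SH-SY5Y cells seeded overnight, dosed with compound (30 min, 37 C, 5% CO2), then given DTNB/acetylthiocholine cocktail for 90 min at 37 C; colorimetric signal.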

Test [13] in a line: qHTS assay to identify small molecule antagonists of the progesterone receptor (PR) signaling pathway - cell viability counter screen (AID 1346798). Note: nearly all actives have a fitted effect of over 50% in size. Note: potency is the fitted concentration of half-maximal effect. A digest of the protocol:
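CellTiter-Glo luminescence; PR-UAS-bla HEK293T, 3,000 cells/well; compound + R5020, 16 hr, 37C/5% CO2; 30 min RT before read.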

Test [14] addresses Thyrotropin-releasing hormone receptor (Homo sapiens) (UniProt P34981). The test is described as follows: qHTS assay to identify small molecule antagonists of the thyrotropin-releasing hormone receptor (TRHR) signaling pathway (AID 1346877; active = well fitted inhibition curve with a large enough effect in the repeat runs, not every such curve was filed as active; note: series mostly up to about 51 µM). In a few lines:
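Cells (TRHR-HEK293) are plated and kept 18 h at 37 °C/5% CO2. A calcium-sensitive dye is added for 2 h, compound follows for 5 min at room temperature, and TRH is then given at 1 nM final.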

For test [15] the target is unchanged. As to the kind of experiment: qHTS assay to identify small molecule agonists of the thyrotropin-releasing hormone receptor (TRHR) signaling pathway (AID 1346891; calls by dose curve;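 note: HEK293 cells expressing TRHR with calcium dye readout; series mostly up to about 58 µM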). In a few lines: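 Compounds were tested as agonists at 15 concentrations, in triplicate, on TRHR-Hek293 cells; calcium-sensitive dye fluorescence was recorded for 3 min following addition.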
Test [16] in a line: Caspase-3/7 induction in HepG2 cells by small molecules, qHTS cell viability counter screen (AID 1346981). Note: nearly all actives have a fitted effect of over 30% in size. Note: potency is the fitted concentration of half-maximal effect. A digest of the protocol: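 Steps: seed 2,000 HepG2 cells per well; incubate 5 hr at 37 C; pin-add compounds in DMSO; incubate 16 hr; add CellTiter-Fluor; after 1 hr at 37 C and 5% CO2, read fluorescence.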
Test [17] concerns the target Nuclear receptor subfamily 1 group I member 2 (Rattus norvegicus) (UniProt Q9R1A7). As to the kind of experiment: Rat pregnane X receptor (rPXR) activation by small molecules, qHTS assay (AID 1346983). Note: nearly all actives have a fitted effect of over 20% in size. The settings on record: rPXR luciferase reporter cells, One-Glo luminescence, 24 h; hits give high values. In a few lines:
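Luminescent readout (One-Glo luciferase, 30 min room temperature) followed 24 hr compound treatment at 37 C of rPXR cells plated 2,000 per well and preincubated 5hr; qHTS format with compounds delivered in DMSO.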

For test [18], the target named is Nuclear receptor subfamily 1 group I member 2 (Homo sapiens) (UniProt O75469). The test is described as follows: CYP3A4 induction through human pregnane X receptor (PXR) by small molecules, qHTS assay (AID 1346984). Note: nearly all actives have a fitted effect of over 40% in size. In a few lines: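 Steps: seed DPX-2 cells, 5 hr at 37C; pin-transfer compounds; 24 hr at 37C; add Luciferin-IPA (3uM final), 3 hr at 37C; add One-Glo, 30 min RT; read luminescence.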

The target is the same in test [19]. As to the kind of experiment: Human pregnane X receptor (PXR) activation by small molecules, qHTS assay (AID 1346985). Note: nearly all actives have a fitted effect of over 40% in size. In a few lines:
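DPX-2 cells (HepG2 co-transfected with a PXR response element and a CYP3A4-promoter luciferase construct) were seeded at 2,000 per well, rested 5 hr at 37C, then exposed to DMSO-dissolved compounds for 24 hr. Activation was read as luciferase luminescence.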
% is set by controls: 0 for no effect and ±100 for the full control effect.

Sequence of Nuclear receptor subfamily 1 group I member 2 (Homo sapiens) (O75469 whole entry, looked up): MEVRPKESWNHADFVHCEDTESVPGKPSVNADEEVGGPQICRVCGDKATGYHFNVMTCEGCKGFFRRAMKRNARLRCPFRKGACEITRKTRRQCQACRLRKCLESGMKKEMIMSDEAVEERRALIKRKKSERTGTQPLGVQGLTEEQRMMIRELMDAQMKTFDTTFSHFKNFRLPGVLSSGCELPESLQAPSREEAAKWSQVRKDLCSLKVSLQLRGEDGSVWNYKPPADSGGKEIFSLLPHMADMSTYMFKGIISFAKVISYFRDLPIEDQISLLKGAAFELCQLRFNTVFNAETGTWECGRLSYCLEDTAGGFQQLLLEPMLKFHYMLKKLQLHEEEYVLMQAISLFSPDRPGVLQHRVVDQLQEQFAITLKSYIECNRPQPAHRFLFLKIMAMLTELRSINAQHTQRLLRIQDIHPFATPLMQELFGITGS
Sequence of Progesterone receptor (Homo sapiens) (P06401 whole entry, looked up): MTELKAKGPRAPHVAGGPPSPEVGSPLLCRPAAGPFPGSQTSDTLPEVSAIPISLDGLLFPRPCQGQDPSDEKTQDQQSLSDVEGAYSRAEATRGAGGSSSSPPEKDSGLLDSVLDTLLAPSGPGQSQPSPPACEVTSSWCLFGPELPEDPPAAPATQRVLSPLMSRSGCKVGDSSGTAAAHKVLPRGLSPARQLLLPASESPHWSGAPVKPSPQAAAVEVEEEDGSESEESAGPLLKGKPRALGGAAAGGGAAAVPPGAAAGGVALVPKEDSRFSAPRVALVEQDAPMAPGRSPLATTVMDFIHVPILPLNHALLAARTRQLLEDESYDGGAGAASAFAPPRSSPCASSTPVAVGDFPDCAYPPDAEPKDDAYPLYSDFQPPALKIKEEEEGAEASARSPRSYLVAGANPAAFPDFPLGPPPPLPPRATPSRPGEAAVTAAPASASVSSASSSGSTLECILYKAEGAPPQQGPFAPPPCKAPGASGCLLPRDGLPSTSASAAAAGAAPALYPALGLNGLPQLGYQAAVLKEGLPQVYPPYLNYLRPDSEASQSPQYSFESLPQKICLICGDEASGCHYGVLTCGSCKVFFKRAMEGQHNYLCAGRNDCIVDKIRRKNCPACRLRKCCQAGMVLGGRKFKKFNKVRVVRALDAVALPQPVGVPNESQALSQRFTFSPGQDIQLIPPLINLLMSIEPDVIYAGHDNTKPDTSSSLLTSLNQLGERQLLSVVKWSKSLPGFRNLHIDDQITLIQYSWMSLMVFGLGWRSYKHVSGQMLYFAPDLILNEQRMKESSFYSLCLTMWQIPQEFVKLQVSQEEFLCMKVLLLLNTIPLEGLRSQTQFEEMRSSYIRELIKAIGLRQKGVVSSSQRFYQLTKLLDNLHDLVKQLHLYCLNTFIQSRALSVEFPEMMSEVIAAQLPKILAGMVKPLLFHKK
Sequence of Thyrotropin-releasing hormone receptor (Homo sapiens) (P34981 whole entry, looked up): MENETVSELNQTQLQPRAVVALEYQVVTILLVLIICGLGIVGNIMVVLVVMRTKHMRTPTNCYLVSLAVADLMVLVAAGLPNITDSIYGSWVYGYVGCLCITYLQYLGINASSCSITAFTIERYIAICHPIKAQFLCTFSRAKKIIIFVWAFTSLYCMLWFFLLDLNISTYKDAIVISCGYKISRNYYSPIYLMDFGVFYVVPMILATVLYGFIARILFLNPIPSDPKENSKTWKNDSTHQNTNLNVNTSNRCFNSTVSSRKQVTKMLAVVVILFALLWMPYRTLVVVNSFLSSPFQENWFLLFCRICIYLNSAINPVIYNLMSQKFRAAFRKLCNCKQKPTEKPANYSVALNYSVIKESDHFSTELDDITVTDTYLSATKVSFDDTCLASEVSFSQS
Sequence of Acetylcholinesterase (Homo sapiens) (P22303 whole entry, looked up): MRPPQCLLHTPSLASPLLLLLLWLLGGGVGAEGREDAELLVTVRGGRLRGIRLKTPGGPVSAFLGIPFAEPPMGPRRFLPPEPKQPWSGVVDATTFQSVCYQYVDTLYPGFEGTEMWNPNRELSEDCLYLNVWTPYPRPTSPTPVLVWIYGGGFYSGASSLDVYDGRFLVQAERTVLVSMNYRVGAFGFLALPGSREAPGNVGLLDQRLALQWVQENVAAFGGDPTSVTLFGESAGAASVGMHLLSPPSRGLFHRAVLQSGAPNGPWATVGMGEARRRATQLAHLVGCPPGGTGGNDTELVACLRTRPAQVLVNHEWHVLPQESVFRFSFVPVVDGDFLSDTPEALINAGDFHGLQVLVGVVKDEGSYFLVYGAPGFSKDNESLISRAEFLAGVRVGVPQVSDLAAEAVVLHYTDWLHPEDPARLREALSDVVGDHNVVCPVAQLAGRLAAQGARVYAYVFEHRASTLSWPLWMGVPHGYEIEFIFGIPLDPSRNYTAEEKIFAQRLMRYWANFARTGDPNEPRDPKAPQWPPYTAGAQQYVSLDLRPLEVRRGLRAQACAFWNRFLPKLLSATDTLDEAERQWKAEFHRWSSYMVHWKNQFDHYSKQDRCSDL
Sequence of Nuclear receptor subfamily 1 group I member 2 (Rattus norvegicus) (Q9R1A7 whole entry, looked up): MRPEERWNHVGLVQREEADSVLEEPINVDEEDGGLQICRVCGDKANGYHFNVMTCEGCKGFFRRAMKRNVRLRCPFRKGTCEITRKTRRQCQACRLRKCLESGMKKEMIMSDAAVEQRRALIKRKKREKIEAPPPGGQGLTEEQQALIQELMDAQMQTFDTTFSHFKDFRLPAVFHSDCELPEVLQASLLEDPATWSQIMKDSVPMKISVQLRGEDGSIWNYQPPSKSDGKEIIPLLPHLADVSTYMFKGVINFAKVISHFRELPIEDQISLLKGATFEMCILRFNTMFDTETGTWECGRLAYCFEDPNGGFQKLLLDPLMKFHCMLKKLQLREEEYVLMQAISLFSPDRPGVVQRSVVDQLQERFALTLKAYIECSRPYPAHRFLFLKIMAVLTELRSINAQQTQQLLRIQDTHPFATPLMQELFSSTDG

Take `NNCCO`: the Potency result in test [1], in test [2], in test [3], in test [4], in test [5] and in test [7] was “inactive” each time. In addition, the Potency result in test [8], in [9], in test [10], in [11] and in test [12] was “inactive” throughout. The molecule was classed as inactive in test [6].

On to `COC1=CC(=O)O[C@@H](/C=C/c2ccc3c(c2)OCO3)C1`, for which the Potency entry in test [1], in test [2], in test [13], in [4], in test [5] and in [14] was “inactive” throughout. The Potency entry in test [7], in test [8], in test [9], in test [16], in [11] and in test [12] was “inactive” each time. In addition, the call in [6] and in test [15] was inactive.

As for `CCCN(CCOc1c(Cl)cc(Cl)cc1Cl)C(=O)n1ccnc1`, the Potency result in test [1], in [2], in test [4], in test [8], in [10] and in test [12] was “inactive” in each case. Also, the Potency in [13] was 78.6 µM (active); in test [7], 50.1 µM (active); in [9] it was 62.4 µM (active); in test [16], 62.4 µM (active); in test [11] it was 7.86 µM (active) and 3.44 µM (active). The molecule was classed as inactive in test [6].

For `NP(N)(=O)NC(=O)c1ccc(F)cc1`, the Potency result in test [1], in test [2], in test [3], in test [5], in test [14] and in test [7] was “inactive” throughout. Besides, the Potency result in test [8], in test [9], in test [10], in test [16], in [11] and in test [19] was “inactive” each time. Besides, in test [12], the Potency result was “inactive”. Besides, the molecule was classed as inactive in [6], in test [15] and in test [18]. Besides, the max activation in test [17] was 0.566% (inactive).

As to `COCc1cnc(C2=NC(C)(C(C)C)C(=O)N2)c(C(=O)O)c1` (centres undefined), the Potency result in test [1], in [2], in [13], in test [14], in [7] and in [8] was “inactive” each time. Besides, the Potency result in test [9], in [10], in test [16], in [11] and in test [12] was “inactive” each time. Also, the molecule was classed as inactive in test [6].

For the molecule `CC(C)C1(C)N=C(c2ncccc2C(=O)O)NC1=O` (centres undefined), the Potency entry in [1], in [2], in test [3], in test [4], in test [14] and in test [7] was “inactive” throughout. For the same molecule, the Potency result in test [8], in [9], in [16], in test [11] and in [12] was “inactive” each time. Besides, the molecule was classed as inactive in test [6] and in [15].

For the molecule `COP(=O)(OC)OC(Br)C(Cl)(Cl)Br` (centres undefined), the Potency entry in test [1], in test [2], in test [3], in test [4], in [14] and in test [7] was “inactive” throughout. Moreover, the Potency result in [8] is “inactive”. Besides, the molecule was called inactive in test [6] and in test [15]. Also, the Potency in test [9] and in [11] was 61.2 µM (active) in each case.

As for `C=CCSSCC=C`, the Potency result in test [1], in test [2], in [3], in [4], in test [5] and in test [14] was “inactive” each time. The Potency entry in test [7], in test [8], in test [9], in [10], in test [16] and in test [11] was “inactive” in each case. In [12], the Potency entry is “inactive”. For the same molecule, the molecule was called inactive in [15].

As for `O=CC=O`, the Potency entry in [1], in [2], in test [3], in [4], in test [7] and in test [8] was “inactive” each time. For the same molecule, the Potency entry in [10], in test [16], in test [11], in [19] and in test [12] was “inactive” in each case. In addition, the molecule was called inactive in test [6] and in [18]. In test [17], the max activation is -4.84% (inactive).
